From PubChem
3T3 cytotox – NIH 3T3 cell cytotoxicity; actives 4.3% (n = 94,000); NIH 3T3 viability, CellTiter-Glo ATP luminescence, 48-72 h; Potency, µM (doses to about 96.7 µM), for the others: top-dose activity change, negative = cytotoxicity, most hits filed as inhibitors; note: nearly all actives have a fitted effect of over 55% in size
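First NIH 3T3 cells are plated at 400 cells/well; next compound is pinned in; then plates incubate 48 or 72 hr at 37 °C; finally CellTiter-Glo is added and luminescence read after 10 min.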
HEK cytotox – kills HEK 293 cells | actives 6.6% (n = 94,000) | HEK 293 viability, ATP luminescence (CellTiter-Glo), 48-72 h | Potency, µM (highest dose often 115 µM), without a hit: at the top dose activity change, negative = cytotoxicity, usual class: inhibitors; note: nearly all actives have a fitted effect of over 60% in size
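Cytotoxicity was scored by loss of ATP-coupled luminescence (CellTiter-Glo) in HEK 293 cells. Compound treatment ran 48 or 72 hr at 37 degree Celsius, 5% CO2, 95% humidity.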
NPR1 antag – antagonists of human natriuretic peptide receptor Npr1. P16066. HEK293 hNpr1 GloSensor cGMP, ANP-stimulated luminescence. Potency, µM (top dose mostly 46.3 µM), without a hit: at the highest dose activity change, negative = inhibition, most hits filed as inhibitors. actives 1.6% (n = 76,000); calls by dose curve; note: nearly all actives have a fitted effect of over 60% in size
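HEK293 cells stably expressing human Npr1 and cGMP GloSensor pGS-40F, loaded 2 h with 2% GloSensor reagent, given compound 30 min at room temperature. Luminescence read before and 20 min after 0.1 nM hNppA.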
FLuc inh – Photinus pyralis luciferase inhibition; actives 2.5% (n = 76,000); P08659; purified P. pyralis luciferase, luminescence, biochemical; Potency, µM (highest dose often 115 µM), usual class: inhibitors; note: nearly all actives have a fitted effect of over 65% in size
Target sequence (P08659 whole entry, looked up): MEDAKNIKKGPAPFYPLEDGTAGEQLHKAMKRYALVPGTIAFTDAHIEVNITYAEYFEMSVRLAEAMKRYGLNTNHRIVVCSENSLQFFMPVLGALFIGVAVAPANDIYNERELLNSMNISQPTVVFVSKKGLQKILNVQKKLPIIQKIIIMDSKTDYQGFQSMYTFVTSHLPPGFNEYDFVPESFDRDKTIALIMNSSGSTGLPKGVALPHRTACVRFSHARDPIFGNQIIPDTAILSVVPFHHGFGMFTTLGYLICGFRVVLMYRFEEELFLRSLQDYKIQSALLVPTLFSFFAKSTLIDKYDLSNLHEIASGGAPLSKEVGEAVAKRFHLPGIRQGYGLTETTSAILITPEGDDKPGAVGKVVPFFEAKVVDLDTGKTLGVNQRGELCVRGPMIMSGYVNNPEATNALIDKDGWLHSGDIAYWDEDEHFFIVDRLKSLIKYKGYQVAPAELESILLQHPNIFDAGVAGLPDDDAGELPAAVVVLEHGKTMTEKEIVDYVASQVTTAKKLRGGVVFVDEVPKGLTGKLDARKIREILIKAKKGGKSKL
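Luminescence read by CCD imager after adding enzyme (10nM final) to wells holding compound, titrated in qHTS. Substrates 10uM each D-luciferin and ATP; buffer 50mM Tris acetate pH 7.5, 10mM Mg acetate, Tween-20, BSA.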
Numbers without * were called inactive; i = inactive; ? = inconclusive; nt = not tested or not shown; [ ] = dose if it differs, or a comment. Rows were chosen to be rich in hits. Some 11% of all compounds tested hit in one or more screens of this group. Unless noted, calls come from the whole dose curve; as a rule, active = well fitted curve in the direction sought with a large enough effect; inconclusive = small, poorly fitted or top-dose-only effect, or another doubt; inactive = no such curve, though single readings can be large; an effect the other way counts as inactive or inconclusive. % is set by controls: 0 for no effect and ±100 for the full control effect; potency is the fitted concentration of half-maximal effect.

SMILES	3T3 cytotox	HEK cytotox	NPR1 antag	FLuc inh
CS(=O)(=O)c1ccc(OCC2(CNCc3cccc(C(F)(F)F)c3)C[C@@H](O)[C@@H](O)C2)cc1 (stereo partly drawn)	?	79µM*	-4%	i
CN1CCC2(C1)CN(Cc1ccccc1)c1ccc(C(=O)NC3CCC(O)CC3)cc12 (stereo not drawn)	-17%[138 µM]	?	-2%[70.6 µM]	i
O=[S+]([O-])(Nc1cc(C2CC2)nn1-c1ccccc1)c1ccccc1	?	-13%	nt	nt
Cc1ccccc1N(C)C1CN(Cc2ccccc2)C1	89µM*	?	-8%[70.6 µM]	i
COc1cccc(C(=O)N2CCCC(C(=O)N3CCC(c4nc5ccncc5[nH]4)CC3)C2)c1 (stereo not drawn)	-7%	i	nt	nt
COC[C@@H]1OC[C@@]2(C)C3CC[C@@H](O)[C@@H](CC(=O)NCc4ccc(F)cc4)[C@]3(C)CC[C@H]2O1 (stereo partly drawn)	-2%	2%	5%	i
O=C(C[C@@H]1CCNC[C@@H]1Cc1cc(-c2ccccc2)on1)N1CCC(Cc2ccccc2)CC1	28µM*	?	7%	i
O=C(C1CC1)N1CCCC(C(=O)N2CCCC(c3nc4ncccc4[nH]3)C2)C1 (stereo not drawn)	-17%	i	nt	nt
O[C@H]1[C@H](NCc2ccc(OC(F)(F)F)cc2)[C@H]2CO[C@H](O2)[C@@H]1N1CCC(Cc2ccccc2)CC1	?	45µM*	?	i
COc1cccc(-c2ccc(CN3CCCC(NC(=O)c4ccccc4Cl)C3)cc2)c1 (stereo not drawn)	28µM*	20µM*	nt	nt
COCCc1noc([C@@H]2CN(Cc3ccc(C(C)C)cc3)C[C@H]2CO)n1	?	40µM*	-28%	i
COc1cccc(-c2ccc(CN3CCCC(N[S+](=O)([O-])c4ccc(C)cc4)C3)cc2)c1 (stereo not drawn)	?	28µM*	nt	nt
CN1C(=O)C(CC(=O)N2CCN(Cc3cccc(Cl)c3)CC2)=C2CCCCC21 (stereo not drawn)	-28%	?	-1%	i
Cn1nccc1C(=O)N1CC(COc2ccccc2)C2(C1)CN(c1ccccc1)C2 (stereo not drawn)	?	?	-3%[70.6 µM]	i
CC(C)CCN1CCC(N2CCN(C(=O)c3ccc(Cl)s3)CC2)C1=O (stereo not drawn)	-9%	?	-5%	i
COc1cccc(-c2ccc(CN3CCCC3C(=O)NCc3ccc(C(F)(F)F)cc3)cc2)c1 (stereo not drawn)	?	35µM*	nt	nt
CC(C)N1C[C@H](O)C[C@H]1c1nnc2n1CCN(C(=O)c1ccc(Cn3ccnc3)o1)CC2	-6%	-8%	3%	i
CCC(=O)NC[C@@H]1CC[C@H]2C[C@@H]1C2(C)C	-27%[174 µM]	-11%[230 µM]	6%[70.6 µM]	i
O=C(NCc1ccccc1Cl)c1ccc2nnc(C3CCCC3)n2c1	35µM*	?	nt	nt
O=C(NC1CN(c2ccnc3ccnn23)C1)c1ccccc1Cl	-13%[138 µM]	-21%[172 µM]	nt	nt
O=C(c1nc2cccnc2n(C2CC2)c1=O)N1CCCC1	-1%[138 µM]	i	nt	nt
Cc1cccc(CC(=O)N2CCCCCC2c2nnc(-c3ccccc3)o2)c1 (stereo not drawn)	?	79µM*	-2%	i
O=C(Nc1cccc(-c2ccco2)c1)C1CCN(Cc2ccc(CO)o2)CC1	-30%	?	-15%	i
CNC(=O)c1cc(C2CC2)nc2onc(C3CCCN3[S+](C)(=O)[O-])c12 (stereo not drawn)	i	-5%	nt	nt
CN(Cc1cccc(C(F)(F)F)c1)Cc1ccccn1	-28%[138 µM]	-19%[172 µM]	nt	nt
SMILES	3T3 cytotox	HEK cytotox	NPR1 antag	FLuc inh
CC(C)(C)c1cc(C[C@H]2CNCC[C@H]2CC(=O)N2CCC(Cc3ccccc3)CC2)no1	28µM*	22µM*	3%	i
CC1=Nc2cc(C(=O)NCCCN(C)C)ccc2Sc2ccc(F)cc21	?	50µM*	2%	i
COc1cccc(CNC(=O)C2CCN(C(=O)c3ncn4c3COC(c3ccccc3)C4)CC2)c1 (stereo not drawn)	i	8%	1%	22µM*
C=CCN1Cc2cc(F)ccc2N(CC(O)COc2ccccc2)CCC1=O (stereo not drawn)	?	45µM*	nt	nt
Cc1cc(OC2CN(Cc3cccc4ccccc34)C2)ccc1F	?	100µM*	-20%[70.6 µM]	i
COc1cccc(CN2CCc3c(cc(C(=O)Nc4ccc(F)cc4C)n3C)C2)c1	?	?	-4%	25µM*
Cn1cccc1C(=O)N1CCCC(n2cc(-c3nc(-c4ccccc4)no3)nn2)C1 (stereo not drawn)	?	?	?	79µM*
CC(C)NC(=O)NC1CCN(c2ccc3nnc(C4CC4)n3n2)C1 (stereo not drawn)	i	i	nt	nt
C[C@@H]1C(=O)O[C@H]2[C@H]1CC[C@@]1(C)Cc3sc(NC(=O)CCC(=O)O)nc3[C@@H](C)[C@H]21	-4%[174 µM]	1%[172 µM]	-17%[70.6 µM]	?
